Bioassay records deposited in PubChem by Broad Institute.
NSD2 HMT inh: NSD2 (human) methyltransferase inhibition; NSD2 peptide methylation, AlphaScreen, 120 min; inhibition, % at 12.5 µM; 310,000 tested, 0.54% active; in the data active = inhibition above about 50%
INS-1E GSIS act: GLuc luminescence reporter in INS-1E cells, primary screen for activators of glucose-dependent secretion of insulin; INS-1E GLuc reporter insulin secretion, 2-3 h; activation, % at 16.6 µM; 370,000 tested, 0.61% active;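 active = lowest replicate activation of at least 40%, so every replicate reaches that level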
AF4-AF9 inh: inhibitors of human MLL-AF4/AF9 interaction | P42568 | AlphaScreen, biotin-AF4 peptide binding to FLAG-AF9 | inhibition, % at 10 µM | 350,000 tested, 0.47% active | AID 651704;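 active = every replicate reaching a set inhibition limit, whatever the replicate mean, cut at about 25% in these data; inconclusive = mean inhibition reaches that limit but some replicates miss it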
Target sequence (P42568 whole entry, looked up): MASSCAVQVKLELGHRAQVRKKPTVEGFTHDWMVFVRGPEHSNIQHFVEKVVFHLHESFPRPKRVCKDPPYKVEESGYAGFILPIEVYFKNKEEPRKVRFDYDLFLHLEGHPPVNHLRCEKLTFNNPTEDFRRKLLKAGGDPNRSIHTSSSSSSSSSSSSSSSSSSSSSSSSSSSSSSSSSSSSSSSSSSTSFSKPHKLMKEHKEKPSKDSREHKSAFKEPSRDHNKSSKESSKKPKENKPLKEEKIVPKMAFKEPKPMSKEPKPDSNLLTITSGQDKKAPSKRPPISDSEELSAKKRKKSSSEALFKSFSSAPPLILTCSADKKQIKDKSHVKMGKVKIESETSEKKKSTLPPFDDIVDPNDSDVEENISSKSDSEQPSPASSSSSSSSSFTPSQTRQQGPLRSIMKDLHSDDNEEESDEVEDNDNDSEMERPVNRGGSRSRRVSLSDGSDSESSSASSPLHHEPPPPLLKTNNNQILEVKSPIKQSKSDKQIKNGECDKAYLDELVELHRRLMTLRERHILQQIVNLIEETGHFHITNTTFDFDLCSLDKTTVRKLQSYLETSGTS
PGC1a acetyl inh: PGC1a acetylation modulation, inhibitor mode; U2OS PGC1a acetylation, AlphaScreen anti-acetyl-lysine; with virally co-expressed GCN5 acetyltransferase; inhibition, % at 15.6 µM; 350,000 tested, 0.17% active; AID 651687;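 active = every replicate shows inhibition of at least 40%; inconclusive = mean inhibition at least 40% but some replicate below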
HIV Env fusion: HIV envelope-mediated fusion inhibition | HeLa-JRFL Env/CEM21 cell fusion, luciferase | inhibition, % at 12.3 µM | 360,000 tested, 1.1% active;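 active = mean replicate inhibition score of at least 50 and every replicate individually at or above 50; inconclusive = only one of the two criteria met; inactive = mean below 50 and not all replicates reaching 50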
Hits are given with their value; . = inactive; ? = inconclusive; / = not tested or not shown; ! = not confirmed by another sample; [ ] = remark or other dose. Sampled rows, rich in hits. Any-hit rate of the full collection: about 2.1%.

SMILES | NSD2 HMT inh | INS-1E GSIS act | AF4-AF9 inh | PGC1a acetyl inh | HIV Env fusion
COc1ccc(C2CC(c3c(-c4ccccc4)c4cc(Cl)ccc4[nH]c3=O)=NN2S(C)(=O)=O)cc1OC (stereo not given) | . | / | / | . | /
C[C@H](CO)N1C[C@H](C)[C@@H](CN(C)CC2CCOCC2)Oc2ncc(Br)cc2C1=O | / | . | . | 88.9! | ?
Cc1sc(NC(=O)Cc2ccc3c(c2)OCO3)nc1-c1ccc2c(c1)CCN2C(=O)c1ccc(F)cc1 | . | . | / | / | /
COc1ccc(C(=O)C/C(=C\C(=O)c2ccc(C)cc2)c2ccccc2)cc1 | . | / | / | . | 103
COC(=O)CN(C#N)c1nc(SC)nc(N(C)C)n1 | . | . | / | . | .
CCOc1ccc2ccccc2c1/C=N/n1cncn1 | . | . | / | . | .
COc1cc(/C=N/O)ccc1OCc1ccc(C(=O)O)cc1 | . | / | / | . | 113.5
O=c1[nH]c(N/N=C\c2ccc3c(c2)OCO3)nc2ccccc12 | . | . | . | / | .
O=C(CSc1n[nH]c(=O)n1C1CC1)Nc1ccccc1 | / | . | . | . | .
CCCCNC(=O)C[C@H]1C[C@@]2(C(=O)OC)C(=C[C@H](C(C)(C)C)O[C@@H]2C)N(CCC2=CCCCC2)C1=O | / | / | . | / | 72.4
N#Cc1c(N2CCCC(O)C2)nc(N)c2c(N)nc3c(c12)CC(=O)N3C12CC3CC(CC(C3)C1)C2 (stereo not given) | . | . | / | . | .
COC(=O)[C@]12C[C@H](CC(=O)NCc3cccc4ccccc34)C(=O)N(CCC3=CCCCC3)C1=C[C@H](C(C)(C)C)O[C@@H]2C | / | . | . | / | 86.9
COc1ccc(NC(=O)c2ccc(NC(=O)c3ccncc3)cc2)cc1 | . | . | 31.4 | . | .
C[C@@H]1CN([C@@H](C)CO)C(=O)c2cc(NS(=O)(=O)c3ccccc3)ccc2O[C@@H](C)CCCCO[C@H]1CN(C)Cc1ccncc1 | / | . | . | . | .
CCCn1nc(NC(=O)c2ccco2)c2cc3ccccc3nc21 | . | 44.9 | / | / | .
O=C(c1ccc2ccccc2n1)N1CCN(S(=O)(=O)c2ccc(Cl)cc2)CC1 | / | / | . | . | 56
CCOc1ccc(CCNC(=O)COC(=O)COc2ccc(Cl)cc2)cc1OCC | . | 45.0 | . | / | .
Cc1ccc(C(C(=O)NC2CCCCC2)N(C(=O)c2csnn2)C2CCCC2)o1 (stereo not given) | . | . | / | . | 71
CC(C)c1ccc(/C=N/Nc2cc(N3CCOCC3)nc(N3CCOCC3)n2)cc1 | . | . | / | . | .
CC1=NN(c2ccccc2)C(=O)/C1=C\C=C1/N(C)c2ccccc2C1(C)C | / | . | 36 | / | .
Cc1ccc(Oc2ncc(-c3ccc(Cl)cc3)cn2)cc1 | . | 46 | / | . | /
C#C[C@]1(O)CCC2C3CCC4=CC(=O)CC[C@@H]4C3CC[C@@]21C (stereo not given in full) | / | / | . | . | .
COc1ccc(S(=O)(=O)N(C)C[C@@H]2Oc3ncc(/C=C/c4ccccc4)cc3C(=O)N([C@H](C)CO)C[C@@H]2C)cc1 | / | . | . | . | 55.1![16.7 µM]
Cc1ccc(C(NC(=O)N2CCCC2)C(Cl)Cl)cc1F (stereo not given) | . | . | . | . | .
CC(=O)Nc1sc(N/N=C\c2cccc(Cl)c2)nc1-c1cccs1 | . | 68.5 | / | / | /
SMILES | NSD2 HMT inh | INS-1E GSIS act | AF4-AF9 inh | PGC1a acetyl inh | HIV Env fusion
C#CCNC(=O)C[C@@H]1C[C@@]2(C(=O)OC)CCCCC=C2N(CCC2=CCCCC2)C1=O | / | . | . | / | .
O=C(c1cccc(C(F)(F)F)c1)N1CCc2c([nH]c3ccccc23)C1C(F)(F)F (stereo not given) | . | . | . | / | 86
COCCCNC(=O)c1c(NC(=O)c2cccs2)sc2c1CCCC2 | . | / | / | . | .
C#CC(=O)N(c1ccc(OC)c(OC)c1)C(C(=O)NC1CCCC1)c1cccs1 (stereo not given) | / | . | . | 103 | /
O=c1c2ccccc2sn1-c1cccc(Cl)c1 | / | . | . | / | .
COc1cc(OC)c2ccc(=O)oc2c1C(CCN1CCN(c2ccccc2)CC1)c1ccc(N(C)C)cc1 (stereo not given) | / | . | 26 | . | .
O=C(COc1ccc(-n2cnnn2)cc1)Nc1ccc(F)c(F)c1 | . | . | . | . | 74
CN(CCOc1ccccc1)CC(=O)Nc1ccc([N+](=O)[O-])cc1Cl | . | . | . | . | .
Cc1ccc(OCC(=O)NC(=S)Nc2cccc(NC(=O)c3ccccc3)c2)cc1 | . | 48.8 | / | . | .
COc1ccc(C2C(C(=O)NCc3cccnc3)c3ccccc3C(=O)N2C)cc1OC (stereo not given) | / | / | / | . | .
O=C1NC[C@@H](CCCCN2C[C@H](Cc3ccc(O)cc3)N(CCC3CCCCC3)C(=O)C2=O)N(Cc2ccccc2)C1=O | / | . | . | / | .
C[C@H](CO)N1C[C@H](C)[C@H](CN(C)C(=O)C2CCCCC2)OCCCC[C@H](C)Oc2ccc(NC(=O)Nc3ccccc3)cc2C1=O | / | . | . | . | 59.7[16.7 µM]
COc1ccc(S(=O)(=O)N(C)C[C@H]2Oc3ccc(NS(=O)(=O)c4cccs4)cc3CC(=O)N([C@@H](C)CO)C[C@@H]2C)cc1 | / | . | . | . | .
Cc1ccc(S(=O)(=O)N(C)C[C@H]2Oc3cc(C4=CCCC4)ccc3S(=O)(=O)N([C@H](C)CO)C[C@H]2C)cc1 | / | . | . | . | 60[16.7 µM]
CCOC(=O)[C@@H]1[C@H]2COc3cc(OC)ccc3[C@H]2N2C(=O)N(c3ccc(C(F)(F)F)cc3)C(=O)[C@]12C | / | . | . | . | 109.0
CCOc1ccccc1CNS(=O)(=O)c1cnc[nH]1 | . | 43.6 | . | . | .
Cc1cc(NC(=O)CCS(=O)(=O)c2nc(-c3ccccc3)cc(C(F)(F)F)n2)no1 | . | / | / | 90 | /
CO[C@@H]1CN(C)C(=O)c2ccc(NC(=O)C3CCCCC3)cc2OC[C@H](C)N(Cc2cccnc2)C[C@H]1C | / | . | . | . | .
CCCCCn1ccc(=O)c2c(C(F)(F)F)nccc21 | . | / | / | . | 51
CC(C)CC(=O)OC1C(N2CCOCC2)c2c(ccc(/C=C/C(=O)N3CCOCC3)c2O)OC1(C)C (stereo not given) | . | . | . | . | /
CC(C)Cn1c(N2CCN(C(=O)c3cccs3)CC2)nc2ccccc21 | . | . | / | . | .
CC(C)OC(=O)CSc1nnc(-c2cccnc2)n1Cc1ccccc1 | . | . | / | / | .
Cc1ccc(S(=O)(=O)Nc2cccc3c2O[C@H](CN(C)Cc2ccc(Cl)c(Cl)c2)[C@H](C)CN([C@H](C)CO)C3=O)cc1 | / | . | / | . | 85.2[16.7 µM]
Cc1nc(N/N=C/c2ccccn2)sc1C | . | . | . | / | 106.9
Cc1noc(C)c1S(=O)(=O)Nc1ccc2c(c1)C(=O)N([C@@H](C)CO)C[C@H](C)[C@@H](CN(C)C(=O)Nc1cccc3ccccc13)O2 | / | . | . | . | /
SMILES | NSD2 HMT inh | INS-1E GSIS act | AF4-AF9 inh | PGC1a acetyl inh | HIV Env fusion
CC1C(=O)C(C)C(c2ccc(Cl)cc2)NC1c1ccc(Cl)cc1 (stereo not given) | . | . | . | . | .
Cc1nnc(NC(=O)C2CCCCC2)s1 | . | / | / | / | 65
CCNC(=S)N/N=C/c1ccc(OCC(=O)Nc2ccc(OC)cc2)c(OC)c1 | . | . | / | . | .
CNC(=O)C(=O)NCC(c1cccs1)S(=O)(=O)c1ccc(F)cc1 (stereo not given) | . | . | . | . | .
Nc1nc(F)nc2c1ncn2[C@@H]1O[C@H](CO)[C@@H](O)[C@H]1O | / | / | . | 83 | 73
CC(=O)NC1=NN(C(C)=O)C(C)(c2ccc(Br)cc2)S1 (stereo not given) | . | . | . | . | .
Cc1cccc2c1NC(=O)C2=O | . | / | . | / | .
CC(=O)Nc1ccc(S(=O)(=O)Nc2ccc3c(c2)n(C)c(=O)n3C)c(C)c1 | . | 98 | . | . | .
